The entries come from a sample that favours hits as a whole.
MARV entry inh – qHTS for inhibitors of binding or entry into cells for Marburg Virus; Marburg virus pseudotyped entry inhibition, cell reporter; Potency, µM (top dose mostly 37.8 µM), for the others: top-dose activity change, negative = inhibition, usual class: inhibitors; actives 1.8% (n = 300,000); AID 540276, 2011; calls by dose curve; tested in HEK293 cells; further: potency means the concentration at half of the fitted maximal effect; on the % scale 0 is the no-effect control and ±100 the full control effect
AMA1-RON2 inh – qHTS for Inhibitors of AMA1-RON; Towards Development of Antimalarial Drug Lead: Primary Screen. Plasmodium falciparum AMA1 (3D7) - RON2 peptide interaction. AlphaScreen AMA1-biotinylated RON2 peptide binding. Potency, µM (highest dose often 58.2 µM), for inactives: at the top dose activity change, negative = inhibition, actives largely listed as inhibitors. actives 0.2% (n = 360,000). AID 720542, 2013; active means well fitted inhibition curve with a large enough effect; inconclusive means small, poorly fitted or top-dose-only effect; inactive means no such curve, though single readings can be large or run the other way;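 further: potency means the concentration at half of the fitted maximal effect; 0% = vehicle wells and -100% = peptide control; nearly all actives have a fitted effect of over 45% in size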
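AMA1 (3D7) with his tag at 25 nM final met compounds first, then biotinylated RON2 peptide at 25 nM; detection used donor plus acceptor beads, 10 µg/mL apiece, read by AlphaScreen after 30 min at room temperature.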
Cycloheximide cs – Cycloheximide Counterscreen for Small Molecule Inhibitors of Shiga Toxin; cell reporter, cycloheximide protein synthesis inhibition counterscreen; max response, %; actives 12% (n = 300,000); AID 2314, 2010; in the data active means max response mostly above about 13%, no sharp cut-off; inactive means mostly below about 14%; further: read at 38.3 µM for the half of the compounds with a filed dose; 0% is about no effect
Lassa entry inh – qHTS for Inhibitors of binding or entry into cells for Lassa Virus; Lassa virus pseudotype entry inhibition, cell reporter; Potency, µM (highest dose often 37.9 µM), for inactives: at the highest dose activity change, negative = inhibition, hits mostly inhibitors; actives 1.2% (n = 300,000); AID 540256, 2011; calls by dose curve; tested in HEK293 cells; further: potency means the concentration at half of the fitted maximal effect; on the % scale 0 is the no-effect control and ±100 the full control effect; nearly all actives have a fitted effect of over 50% in size
Shiga toxin inh – A qHTS for Small Molecule Inhibitors of Shiga Toxin; Vero cells, Shiga toxin protein synthesis inhibition reporter; AID 2315, 2010; actives 9.2% (n = 290,000); inhibition, % at 38.7 µM; in the data active means inhibition mostly above about 28%, no sharp cut-off; inactive means mostly below about 43%; further: 0% is about no effect
Numbers without * were called inactive; i = inactive; ? = inconclusive; . = no result shown; + = active, no number; [ ] = dose if it differs, or a comment.

SMILES	MARV entry inh	AMA1-RON2 inh	Cycloheximide cs	Lassa entry inh	Shiga toxin inh
CN1C(=O)/C(=C2\SC(N3CCCCCC3)=NC2=O)c2ccccc21	29.8%	-9.5%	20.4*	?	31.7
COc1cc(CN2CCCC(C)C2)ccc1OCc1ccccc1 (stereo not drawn)	?	-15.7%	16.6*	22.9%	36.2*
Cc1ccc(-c2nc3ccccc3c(=O)n2CCCN2CCOCC2)cc1	0.8%	16.2%	15.1	-3.6%	53.6*
CCOC(=O)C1(Cc2cccc(Cl)c2)CCCN(C(=O)C2CC2)C1 (stereo not drawn)	-33.3%[46.1 µM]	-14.0%	13.8*	-2.4%	5.3
COc1ccccc1C(=O)Nc1ccccc1OCc1cc(=O)n2c(C)csc2n1	8.6%[46.1 µM]	.	.	22.1%[46.1 µM]	.
COc1ccc(-c2nc3ccccc3s2)cc1NC(C)=O	?	-26.2%	35.0*	-9.3%	99.8*
CCN1CCC(O)(C(C(=O)OC)c2ccccc2)CC1 (stereo not drawn)	-18.3%[46.1 µM]	63.3%	.	-4.8%[46.1 µM]	.
Nc1cccc(C(=O)OCC(=O)c2ccccc2)c1	?	-8.7%	44.1*	5.4%	+
O=C(NCC(=O)N1CCCC1)c1ccccc1F	?	-7.9%	20.5	3.8%	52.9*
Cc1ccc2c(c1)C(N1CCCC1=O)CC(c1ccco1)N2 (stereo not drawn)	?	-6.7%	53.3*	?	91.8*
COC(=O)c1ccc(NC(=O)c2cccc(C)c2[N+](=O)[O-])cc1	.	0.0%	21.6*	.	49.1
CC(=O)Nc1ccccc1NC(=O)C/C(C)=N/NC(=O)c1cccnc1	-19.7%[46.1 µM]	82.8%	13.6	20.1%[46.1 µM]	48.5*
CC(C)c1ccc(N2CC(C)(C)C2=O)cc1	0.2%[46.1 µM]	1.6%	28.9*	-15.7%	74.2*
COc1ccc(/C=N/NC(=S)Nc2ccccc2)cc1	21.9%[46.1 µM]	2.9%	55.3*	20.5%	74.9*
C/C(CC(=O)Nc1ccc(N(C)C)cc1)=N\NC(=O)c1ccccc1Cl	.	62.0%	.	.	.
CCOC(=O)C1(CC2CCCCO2)CCN(C(=O)Nc2ccccc2)CC1 (stereo not drawn)	3.5%[46.1 µM]	-10.2%	28.7*	2.0%	35.5*
CN(C)CCCN(C(=O)/C=C/c1cccs1)c1nc2ccc(F)cc2s1	8.91µM*	-10.4%	-14.7	-29.6%	-38.6
NC(=O)c1ccc(NC(=O)c2ccc(CN3CCOCC3)cc2)cc1	1.8%	?	-1.6	8.3%	-10.7
Cc1c(-c2cccc(NC(=O)c3cccs3)c2)nc2ncccn12	-2.8%	-13.0%	11.4	-5.0%	-4.4
CC(/C=C(\C)Nc1ccccc1)=Nc1ccccc1	?	-17.8%	25.7*	.	22.8
O=C(Nc1nc(-c2cc(F)ccc2F)cs1)C1=COCCO1	?	8.9%	.	3.6%[46.1 µM]	.
CS(=O)(=O)c1ccc(C(=O)NNC(=O)c2ccccc2-n2cccc2)cc1	.	38.9%	.	.	.
Nc1ccccc1C(=O)N/N=C1/C2CN3CCN(C2)CC1(Cc1ccccc1)C3	4.4%[46.1 µM]	-7.9%	-5.5	-0.1%[46.1 µM]	28.6
CCOc1ccc(S(=O)(=O)N(CC(=O)N2CCC(C(N)=O)CC2)c2ccc(F)cc2)cc1	29.2%	-17.0%	7.5	7.5%	-8.2
Cc1ccccc1C(=O)N1CCC(C(=O)OCc2ccccc2Cl)CC1	.	15.8%	.	.	.
SMILES	MARV entry inh	AMA1-RON2 inh	Cycloheximide cs	Lassa entry inh	Shiga toxin inh
Cc1ccc2c(c1)COc1c3ccc(C(=O)NC(C)C)cc3nn1-2	.	-9.3%	35.3*	.	76.2*
CN(C)S(=O)(=O)c1ccc(N2CCCC2)c(C(=O)Nc2nc3ccc(F)cc3s2)c1	?	9.2%	13.9*	-22.8%	36.5*
N#C/C(C(=O)N1CCOCC1)=C1\S[C@H](Cc2ccccc2)C(=O)N1c1ccccc1	20.1%	.	.	.	.
CCCS(=O)(=O)N1CCCC(c2nc(-c3ccc(OC)cc3)no2)C1 (stereo not drawn)	5.3%	3.1%	17.5	-13.0%	11.8
O=C1C(Nc2ccccc2)=CC(c2ccc(Br)cc2)N1c1ccccc1 (stereo not drawn)	2.4%[46.1 µM]	.	.	?	.
O=S(=O)(Nc1cccc(-c2ccc(N3CCCCCC3)nn2)c1)c1ccc(F)cc1	-24.9%[46.1 µM]	-9.0%	42.7*	?	84.6*
Cc1ccc(C(=O)NNS(=O)(=O)c2ccc(F)cc2)cc1	?	22.5%	6.6	0.3%[46.1 µM]	21.0
O=C(CC1S/C(=N/N=C2CCCCCC2)NC1=O)Nc1ccccc1C(F)(F)F (stereo not drawn)	-0.9%[46.1 µM]	79.8%	3.8	.	-4.4
O=CN1c2ccccc2CSc2ccccc21	.	0.6%	.	.	.
O=C(Cn1c(=O)n(-c2ccc(Cl)cc2)c(=O)c2oc3ccccc3c21)Nc1ccccc1	.	.	.	4.9%[46.1 µM]	.

Source: PubChem
